Laboratory results: the supplement of paper PMC10849652
Targets with a hit are over-represented here; the source holds about 7,900 in all. About 0.6% of all pairs of compound and target were hits.

Experiments:
Test in all cases: log2 fold change, soluble protein after heating vs DMSO (PISA); higher = thermal stabilisation; K562 cells, 10 uM, 30 min; active = over 0.2 and 3.5 SD of the protein, either way, in both replicates (recomputed)
[1] = compound: NC(=O)Nc1cc(-c2cccc(F)c2)sc1C(=O)N[C@H]1CCCNC1
In short: (§1)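 K562 cells at 2×10^6 cells/mL were treated for 30 min with 10 μM compound, and aliquots were heated for 3 min over 48°C-58°C before pooling. Extraction used PBS with 0.5% NP-40 at 4°C, and soluble protein was the supernatant after 21,000xg for 90 min, measured by TMTpro 16plex LC-MS/MS with channel sums equalised. Thermal stability values, relative to control samples and from duplicates, are log2 fold changes.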

[2] = compound: NC(=O)c1cnc(N[C@@H]2CCCC[C@@H]2N)nc1Nc1cccc(-n2nccn2)c1
In short: as §1

[3] = compound: NC1(c2ccc(-c3nc4ccn5c(=O)[nH]nc5c4cc3-c3ccccc3)cc2)CCC1
In short: as §1

[4] = compound: NCC(=O)Nc1ccc(-n2nc(C(F)(F)F)cc2-c2ccc3c(ccc4ccccc43)c2)cc1
In short: as §1

entinostat = compound: Nc1ccccc1NC(=O)c1ccc(CNC(=O)OCc2cccnc2)cc1 [entinostat]
In short: as §1

vorinostat = compound: O=C(CCCCCCC(=O)Nc1ccccc1)NO [vorinostat]
In short: as §1

citarinostat = compound: O=C(CCCCCCNC(=O)c1cnc(N(c2ccccc2)c2ccccc2Cl)nc1)NO [citarinostat]
In short: as §1

silmitasertib = compound: O=C(O)c1ccc2c(c1)nc(Nc1cccc(Cl)c1)c1ccncc12 [silmitasertib]
In short: as §1

[5] = compound: O=C1NC(=O)C(c2cnc3ccccn23)=C1c1cn2c3c(cc(F)cc13)CN(C(=O)N1CCCCC1)CC2
In short: as §1

[6] = compound: c1cc(OCCN2CCCCC2)cc(-c2n[nH]c3ccc(-c4nnc[nH]4)cc23)c1
In short: as §1

Measured: log2 fold change

HK2 (UniProt P52789)
inactive: [1] 0.003 | [2] -0.012 | [3] -0.059 | [4] 0.016 | entinostat 0.022 | vorinostat 0.048 | citarinostat 0.046 | silmitasertib -0.021 | [5] -0.065 | [6] -0.059

HIC2 (UniProt Q96JB3)
inactive: [1] -0.071 | [2] -0.06 | [3] 0.016 | [4] 0.101 | entinostat -0.027 | vorinostat -0.027 | citarinostat -0.019 | silmitasertib 0.098 | [5] 0.121 | [6] -0.233

GTF3C4 (UniProt Q9UKN8)
inactive: [1] -0.015 | [2] -0.012 | [3] -0.077 | [4] -0.04 | entinostat 0.024 | vorinostat -0.103 | citarinostat 0.04 | silmitasertib 0.03 | [5] -0.013 | [6] -0.019

HMG20A (UniProt Q9NP66)
inactive: [1] 0 | [2] 0.126 | [3] -0.054 | [4] -0.056 | entinostat 0.064 | vorinostat 0.09 | citarinostat 0.072 | silmitasertib 0.069 | [5] 0 | [6] -0.167

GLYR1 (UniProt Q49A26)
inactive: [1] -0.023 | [2] 0.034 | [3] -0.032 | [4] 0.112 | entinostat -0.049 | vorinostat 0.027 | citarinostat 0.011 | silmitasertib -0.015 | [5] -0.009 | [6] -0.135

GTF2A2 (UniProt P52657)
UniProt P52657, sequence (P52657 whole entry, looked up): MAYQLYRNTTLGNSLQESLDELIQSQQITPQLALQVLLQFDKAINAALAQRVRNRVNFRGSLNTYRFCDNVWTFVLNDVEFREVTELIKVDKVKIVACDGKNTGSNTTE
inactive: [1] 0.023 | [2] -0.028 | [3] -0.038 | [4] -0.008 | entinostat 0.03 | vorinostat -0.044 | citarinostat 0.058 | silmitasertib -0.008 | [5] -0.014 | [6] 0

GNL1 (UniProt P36915)
UniProt P36915, sequence (P36915 whole entry, looked up): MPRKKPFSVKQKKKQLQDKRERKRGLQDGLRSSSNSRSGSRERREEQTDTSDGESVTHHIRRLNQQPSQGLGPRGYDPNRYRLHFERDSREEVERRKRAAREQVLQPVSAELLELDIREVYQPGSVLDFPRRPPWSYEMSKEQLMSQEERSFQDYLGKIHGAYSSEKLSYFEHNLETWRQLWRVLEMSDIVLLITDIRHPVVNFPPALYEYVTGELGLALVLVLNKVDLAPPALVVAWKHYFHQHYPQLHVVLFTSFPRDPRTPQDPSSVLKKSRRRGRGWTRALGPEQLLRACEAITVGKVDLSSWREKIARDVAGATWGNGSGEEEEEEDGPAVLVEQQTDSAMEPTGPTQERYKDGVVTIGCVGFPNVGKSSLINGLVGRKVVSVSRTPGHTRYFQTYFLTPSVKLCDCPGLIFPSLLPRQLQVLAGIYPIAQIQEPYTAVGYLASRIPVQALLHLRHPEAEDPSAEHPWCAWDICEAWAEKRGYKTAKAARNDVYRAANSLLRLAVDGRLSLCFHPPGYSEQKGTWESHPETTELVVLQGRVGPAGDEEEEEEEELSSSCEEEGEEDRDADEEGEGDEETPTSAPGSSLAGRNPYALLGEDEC
inactive: [1] -0.045 | [2] -0.071 | [3] -0.114 | [4] -0.019 | entinostat 0.001 | vorinostat 0.008 | citarinostat 0.022 | silmitasertib -0.021 | [5] -0.005 | [6] -0.011

GMEB2 (UniProt Q9UKD1)
UniProt Q9UKD1, sequence (Q9UKD1 whole entry, looked up): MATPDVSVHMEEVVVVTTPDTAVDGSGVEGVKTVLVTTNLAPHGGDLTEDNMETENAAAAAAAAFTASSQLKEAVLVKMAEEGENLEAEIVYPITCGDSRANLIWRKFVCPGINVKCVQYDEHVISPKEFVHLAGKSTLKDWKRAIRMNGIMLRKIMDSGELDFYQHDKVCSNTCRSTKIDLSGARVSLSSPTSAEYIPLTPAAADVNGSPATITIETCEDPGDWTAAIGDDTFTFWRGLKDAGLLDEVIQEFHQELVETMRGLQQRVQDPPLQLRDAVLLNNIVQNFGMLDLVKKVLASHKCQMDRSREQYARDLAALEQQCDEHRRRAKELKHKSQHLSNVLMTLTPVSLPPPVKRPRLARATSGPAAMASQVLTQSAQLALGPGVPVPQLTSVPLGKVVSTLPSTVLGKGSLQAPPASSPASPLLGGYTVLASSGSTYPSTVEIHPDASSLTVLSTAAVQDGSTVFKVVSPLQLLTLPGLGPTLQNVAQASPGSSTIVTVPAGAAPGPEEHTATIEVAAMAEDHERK
inactive: [1] -0.039 | [2] -0.079 | [3] 0.056 | [4] -0.119 | entinostat 0.064 | vorinostat 0.063 | citarinostat 0.086 | silmitasertib 0.044 | [5] -0.194 | [6] -0.037

GCDH (UniProt Q92947)
inactive: [1] 0.015 | [2] 0.031 | [3] 0.052 | [4] 0.006 | entinostat -0.002 | vorinostat 0.103 | citarinostat 0.025 | silmitasertib -0.05 | [5] -0.019 | [6] 0.009

HIST2H2BF isoform 2 (UniProt Q5QNW6)
inactive: [1] 0.048 | [2] 0.225 | [3] 0.48 | [4] -0.029 | entinostat 0.159 | vorinostat 0.123 | citarinostat -0.001 | silmitasertib -0.064 | [5] 0.101 | [6] 0.016

HIST2H3A (UniProt Q71DI3)
inactive: [1] 0.032 | [2] 0.286 | [3] 0.46 | [4] -0.077 | entinostat 0.196 | vorinostat 0.442 | citarinostat 0.006 | silmitasertib -0.084 | [5] 0.07 | [6] -0.02

GEMIN2 (UniProt O14893)
inactive: [1] -0.05 | [2] -0.015 | [3] 0.017 | [4] -0.116 | entinostat -0.055 | vorinostat 0.102 | citarinostat -0.103 | silmitasertib 0.038 | [6] 0.073
active: [5] 0.375

HDDC2 (UniProt Q7Z4H3)
UniProt Q7Z4H3, sequence (Q7Z4H3 whole entry, looked up): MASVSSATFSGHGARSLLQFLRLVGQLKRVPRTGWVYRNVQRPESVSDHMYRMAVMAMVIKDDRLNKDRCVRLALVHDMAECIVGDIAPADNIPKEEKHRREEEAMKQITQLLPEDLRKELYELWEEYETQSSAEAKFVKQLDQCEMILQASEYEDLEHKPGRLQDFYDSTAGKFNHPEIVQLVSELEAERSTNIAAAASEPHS
inactive: [1] -0.013 | [2] 0.111 | [3] -0.005 | [4] 0.032 | entinostat -0.03 | vorinostat -0.036 | citarinostat 0.032 | silmitasertib -0.032 | [5] 0.029 | [6] -0.041

IFT74 (UniProt Q96LB3)
inactive: [1] 0.035 | [2] 0.009 | [3] 0.135 | [4] 0.045 | entinostat -0.091 | vorinostat 0.101 | citarinostat 0.171 | silmitasertib -0.187 | [5] -0.021 | [6] 0.06

GNAI3 (UniProt P08754)
UniProt P08754, sequence (P08754 whole entry, looked up): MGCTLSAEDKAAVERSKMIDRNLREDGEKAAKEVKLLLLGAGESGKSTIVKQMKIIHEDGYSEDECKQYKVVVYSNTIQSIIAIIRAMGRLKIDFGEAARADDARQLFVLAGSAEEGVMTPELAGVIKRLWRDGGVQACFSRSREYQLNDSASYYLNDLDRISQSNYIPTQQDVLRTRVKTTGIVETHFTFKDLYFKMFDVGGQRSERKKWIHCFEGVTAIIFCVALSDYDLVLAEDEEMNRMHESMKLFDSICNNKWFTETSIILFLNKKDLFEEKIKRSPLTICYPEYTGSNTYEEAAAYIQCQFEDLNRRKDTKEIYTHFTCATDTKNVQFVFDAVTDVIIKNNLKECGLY
inactive: [1] -0.016 | [2] 0.022 | [3] -0.046 | [4] 0.003 | entinostat -0.04 | vorinostat -0.016 | citarinostat -0.018 | silmitasertib 0.052 | [5] -0.027 | [6] -0.076

GLS isoform 3 (UniProt O94925)
UniProt O94925, sequence (O94925 whole entry, looked up): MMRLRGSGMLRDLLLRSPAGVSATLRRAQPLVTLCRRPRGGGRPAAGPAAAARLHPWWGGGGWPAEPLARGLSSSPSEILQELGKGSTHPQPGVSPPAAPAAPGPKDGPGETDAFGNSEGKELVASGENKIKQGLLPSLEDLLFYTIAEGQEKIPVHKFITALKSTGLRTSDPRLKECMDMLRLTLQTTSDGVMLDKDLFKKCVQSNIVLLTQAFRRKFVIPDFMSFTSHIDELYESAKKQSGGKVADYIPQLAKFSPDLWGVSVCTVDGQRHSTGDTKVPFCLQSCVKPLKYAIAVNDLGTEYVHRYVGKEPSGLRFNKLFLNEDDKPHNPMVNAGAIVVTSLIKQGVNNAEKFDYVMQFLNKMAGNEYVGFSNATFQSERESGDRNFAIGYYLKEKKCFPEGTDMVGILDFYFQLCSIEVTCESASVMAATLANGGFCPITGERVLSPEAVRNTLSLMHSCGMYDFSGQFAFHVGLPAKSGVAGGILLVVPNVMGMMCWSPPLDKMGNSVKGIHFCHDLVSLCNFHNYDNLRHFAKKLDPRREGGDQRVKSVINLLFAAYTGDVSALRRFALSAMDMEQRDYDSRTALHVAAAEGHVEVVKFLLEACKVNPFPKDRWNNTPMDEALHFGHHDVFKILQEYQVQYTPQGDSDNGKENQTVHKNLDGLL
inactive: [1] -0.133 | [2] 0.154 | [3] -0.285 | [4] 0.01 | entinostat -0.017 | vorinostat 0.019 | citarinostat 0.169 | silmitasertib 0 | [5] -0.24 | [6] 0.071

GGT7 (UniProt Q9UJ14)
inactive: [1] -0.034 | [2] 0.04 | [3] -0.076 | entinostat -0.081 | vorinostat 0.062 | citarinostat 0.058 | silmitasertib -0.009 | [5] -0.061 | [6] 0.002
active: [4] 0.288

HP1BP3 (UniProt Q5SSJ5)
UniProt Q5SSJ5, sequence (Q5SSJ5 whole entry, looked up): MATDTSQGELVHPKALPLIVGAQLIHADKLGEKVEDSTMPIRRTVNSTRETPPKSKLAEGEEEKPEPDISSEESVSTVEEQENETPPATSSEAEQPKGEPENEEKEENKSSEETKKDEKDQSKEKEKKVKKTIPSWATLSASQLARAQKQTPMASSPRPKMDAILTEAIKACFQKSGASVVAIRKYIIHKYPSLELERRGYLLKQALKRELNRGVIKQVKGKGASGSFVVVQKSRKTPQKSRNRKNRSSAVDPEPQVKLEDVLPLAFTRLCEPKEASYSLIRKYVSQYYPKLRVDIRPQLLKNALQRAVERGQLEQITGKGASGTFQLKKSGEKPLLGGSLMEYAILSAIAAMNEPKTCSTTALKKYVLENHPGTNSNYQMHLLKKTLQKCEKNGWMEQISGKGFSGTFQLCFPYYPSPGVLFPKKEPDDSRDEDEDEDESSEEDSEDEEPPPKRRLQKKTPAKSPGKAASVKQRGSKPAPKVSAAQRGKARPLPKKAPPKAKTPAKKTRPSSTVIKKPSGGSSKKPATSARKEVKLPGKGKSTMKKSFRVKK
inactive: [1] 0.026 | [2] -0.057 | [3] 0.043 | [4] -0.034 | entinostat 0.025 | vorinostat 0.132 | citarinostat 0.113 | silmitasertib -0.048 | [5] 0.067 | [6] -0.023

HAUS4 (UniProt Q9H6D7)
inactive: [1] 0.067 | [2] -0.165 | [3] 0.229 | [4] -0.089 | entinostat 0.12 | vorinostat 0.01 | citarinostat -0.106 | silmitasertib 0.095 | [5] 0.088 | [6] -0.08

GLRX3 (UniProt O76003)
UniProt O76003, sequence (O76003 whole entry, looked up): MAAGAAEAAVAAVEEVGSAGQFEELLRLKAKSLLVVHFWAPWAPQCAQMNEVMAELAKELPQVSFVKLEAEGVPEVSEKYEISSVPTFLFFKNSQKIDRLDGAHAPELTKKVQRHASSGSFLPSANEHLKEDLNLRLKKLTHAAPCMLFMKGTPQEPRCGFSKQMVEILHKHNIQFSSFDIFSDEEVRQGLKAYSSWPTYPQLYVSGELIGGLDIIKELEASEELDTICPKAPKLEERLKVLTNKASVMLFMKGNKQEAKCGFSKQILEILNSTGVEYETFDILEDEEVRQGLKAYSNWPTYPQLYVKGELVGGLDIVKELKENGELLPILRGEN
inactive: [1] 0 | [2] -0.057 | [3] -0.066 | [4] -0.042 | entinostat 0.022 | vorinostat -0.013 | citarinostat 0.014 | silmitasertib 0.034 | [5] -0.094 | [6] -0.024

FHOD1 (UniProt Q9Y613)
UniProt Q9Y613, sequence (Q9Y613 whole entry, looked up): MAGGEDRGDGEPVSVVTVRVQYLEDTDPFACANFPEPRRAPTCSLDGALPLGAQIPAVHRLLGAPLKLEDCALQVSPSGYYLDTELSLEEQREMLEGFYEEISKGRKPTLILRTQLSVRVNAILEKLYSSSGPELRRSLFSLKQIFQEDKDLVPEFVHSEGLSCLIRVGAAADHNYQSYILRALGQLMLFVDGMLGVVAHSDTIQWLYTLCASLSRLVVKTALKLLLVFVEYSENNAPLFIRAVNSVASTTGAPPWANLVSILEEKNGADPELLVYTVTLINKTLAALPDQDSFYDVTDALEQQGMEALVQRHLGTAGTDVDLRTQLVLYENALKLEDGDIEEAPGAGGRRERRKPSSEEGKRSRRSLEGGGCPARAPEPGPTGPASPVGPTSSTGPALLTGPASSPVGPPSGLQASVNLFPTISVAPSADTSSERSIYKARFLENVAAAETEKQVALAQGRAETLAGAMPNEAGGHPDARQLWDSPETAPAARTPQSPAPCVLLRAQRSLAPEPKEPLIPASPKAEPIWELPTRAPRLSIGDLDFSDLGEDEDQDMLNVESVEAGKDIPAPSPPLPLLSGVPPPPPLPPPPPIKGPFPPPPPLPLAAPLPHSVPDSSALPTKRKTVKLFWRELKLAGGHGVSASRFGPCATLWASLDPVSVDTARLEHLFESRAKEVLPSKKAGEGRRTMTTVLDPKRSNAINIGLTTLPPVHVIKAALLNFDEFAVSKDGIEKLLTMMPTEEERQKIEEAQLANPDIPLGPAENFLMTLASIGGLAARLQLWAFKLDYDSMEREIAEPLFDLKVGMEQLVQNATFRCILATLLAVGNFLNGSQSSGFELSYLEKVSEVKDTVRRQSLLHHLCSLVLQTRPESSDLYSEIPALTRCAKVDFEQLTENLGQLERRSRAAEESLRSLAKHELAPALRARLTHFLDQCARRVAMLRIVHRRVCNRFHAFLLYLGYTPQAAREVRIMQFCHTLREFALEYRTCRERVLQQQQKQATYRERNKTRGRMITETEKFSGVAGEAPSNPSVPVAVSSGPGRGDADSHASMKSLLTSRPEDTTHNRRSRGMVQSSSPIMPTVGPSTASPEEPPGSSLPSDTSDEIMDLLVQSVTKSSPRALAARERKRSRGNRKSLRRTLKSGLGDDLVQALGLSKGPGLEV
inactive: [1] -0.075 | [2] -0.042 | [3] 0.179 | [4] 0.051 | entinostat -0.103 | vorinostat 0.034 | citarinostat -0.073 | silmitasertib 0.177 | [5] 0.23 | [6] -0.085

FARS2 (UniProt O95363)
inactive: [1] -0.006 | [2] 0.003 | [3] -0.222 | [4] 0.012 | entinostat 0.028 | vorinostat 0.073 | citarinostat 0.022 | silmitasertib -0.027 | [5] -0.11 | [6] 0.005

GTF3C5 isoform 3 (UniProt Q9Y5Q8)
inactive: [1] -0.028 | [2] 0.211 | [3] -0.054 | [4] -0.051 | entinostat 0.046 | vorinostat 0.072 | citarinostat -0.074 | silmitasertib -0.034 | [5] 0.042 | [6] 0.013

GALNT1 (UniProt Q10472)
inactive: [1] -0.016 | [2] -0.012 | [3] -0.068 | [4] -0.016 | entinostat -0.027 | vorinostat 0.067 | citarinostat 0.011 | silmitasertib -0.007 | [5] -0.121 | [6] 0.046

IFRD2 isoform 2 (UniProt Q12894)
inactive: [1] -0.044 | [2] -0.279 | [3] 0.003 | [4] 0.11 | entinostat -0.2 | vorinostat -0.244 | citarinostat -0.028 | silmitasertib 0.276 | [5] -0.008 | [6] 0.046

GPAT4 (UniProt Q86UL3)
inactive: [1] -0.031 | [2] 0.002 | [3] -0.012 | [4] -0.028 | entinostat -0.107 | vorinostat -0.017 | citarinostat 0.004 | silmitasertib -0.005 | [5] -0.077 | [6] -0.068

HPCAL1 (UniProt P37235)
inactive: [1] 0.033 | [2] -0.014 | [3] -0.152 | [4] -0.032 | entinostat 0.006 | vorinostat -0.018 | citarinostat 0.032 | silmitasertib 0.028 | [5] -0.03 | [6] -0.032

HADHB (UniProt P55084)
UniProt P55084, sequence (P55084 whole entry, looked up): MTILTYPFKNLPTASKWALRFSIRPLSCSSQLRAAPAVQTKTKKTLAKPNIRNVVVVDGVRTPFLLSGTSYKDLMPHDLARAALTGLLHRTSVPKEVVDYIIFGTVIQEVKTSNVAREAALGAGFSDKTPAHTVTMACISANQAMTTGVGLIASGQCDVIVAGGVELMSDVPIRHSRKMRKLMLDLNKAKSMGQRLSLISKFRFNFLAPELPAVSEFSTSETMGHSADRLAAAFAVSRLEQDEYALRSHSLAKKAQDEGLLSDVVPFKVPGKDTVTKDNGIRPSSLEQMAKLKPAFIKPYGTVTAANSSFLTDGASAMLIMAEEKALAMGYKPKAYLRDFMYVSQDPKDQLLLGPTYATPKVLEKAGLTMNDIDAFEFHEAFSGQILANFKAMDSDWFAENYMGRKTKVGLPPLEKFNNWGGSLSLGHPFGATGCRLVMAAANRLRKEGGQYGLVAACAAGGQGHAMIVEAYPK
active: [5] 0.716
inactive: [1] -0.079 | [2] 0.021 | [3] 0.104 | [4] 0.078 | entinostat 0.014 | vorinostat 0 | citarinostat 0.037 | silmitasertib -0.115 | [6] -0.056

FUT8 (UniProt Q9BYC5)
inactive: [1] -0.022 | [2] 0.094 | [3] -0.107 | [4] -0.014 | entinostat 0.042 | vorinostat -0.001 | citarinostat 0.108 | silmitasertib 0.013 | [5] -0.146 | [6] 0.027

HECTD1 (UniProt Q9ULT8)
inactive: [1] -0.036 | [2] -0.087 | [3] -0.017 | [4] -0.01 | entinostat 0.042 | vorinostat 0.06 | citarinostat 0.123 | silmitasertib 0.075 | [5] -0.027 | [6] -0.17
